The campaign covered roughly 310,000 compounds. About 2,200 (0.71%) showed an effect of 50% or more. The effect is printed as a negative number. Only a selection was taken, and strong results are over-represented in it overall.

The target in this assay is human ether-à-go-go-related gene (hERG) potassium channel (human, UniProt Q12809). The assay can be described thus: primary screen, population patch clamp on CHO cells stably expressing hERG; higher = less effect of the substance.
Chain of human ether-à-go-go-related gene (hERG) potassium channel (Q12809 whole entry, looked up): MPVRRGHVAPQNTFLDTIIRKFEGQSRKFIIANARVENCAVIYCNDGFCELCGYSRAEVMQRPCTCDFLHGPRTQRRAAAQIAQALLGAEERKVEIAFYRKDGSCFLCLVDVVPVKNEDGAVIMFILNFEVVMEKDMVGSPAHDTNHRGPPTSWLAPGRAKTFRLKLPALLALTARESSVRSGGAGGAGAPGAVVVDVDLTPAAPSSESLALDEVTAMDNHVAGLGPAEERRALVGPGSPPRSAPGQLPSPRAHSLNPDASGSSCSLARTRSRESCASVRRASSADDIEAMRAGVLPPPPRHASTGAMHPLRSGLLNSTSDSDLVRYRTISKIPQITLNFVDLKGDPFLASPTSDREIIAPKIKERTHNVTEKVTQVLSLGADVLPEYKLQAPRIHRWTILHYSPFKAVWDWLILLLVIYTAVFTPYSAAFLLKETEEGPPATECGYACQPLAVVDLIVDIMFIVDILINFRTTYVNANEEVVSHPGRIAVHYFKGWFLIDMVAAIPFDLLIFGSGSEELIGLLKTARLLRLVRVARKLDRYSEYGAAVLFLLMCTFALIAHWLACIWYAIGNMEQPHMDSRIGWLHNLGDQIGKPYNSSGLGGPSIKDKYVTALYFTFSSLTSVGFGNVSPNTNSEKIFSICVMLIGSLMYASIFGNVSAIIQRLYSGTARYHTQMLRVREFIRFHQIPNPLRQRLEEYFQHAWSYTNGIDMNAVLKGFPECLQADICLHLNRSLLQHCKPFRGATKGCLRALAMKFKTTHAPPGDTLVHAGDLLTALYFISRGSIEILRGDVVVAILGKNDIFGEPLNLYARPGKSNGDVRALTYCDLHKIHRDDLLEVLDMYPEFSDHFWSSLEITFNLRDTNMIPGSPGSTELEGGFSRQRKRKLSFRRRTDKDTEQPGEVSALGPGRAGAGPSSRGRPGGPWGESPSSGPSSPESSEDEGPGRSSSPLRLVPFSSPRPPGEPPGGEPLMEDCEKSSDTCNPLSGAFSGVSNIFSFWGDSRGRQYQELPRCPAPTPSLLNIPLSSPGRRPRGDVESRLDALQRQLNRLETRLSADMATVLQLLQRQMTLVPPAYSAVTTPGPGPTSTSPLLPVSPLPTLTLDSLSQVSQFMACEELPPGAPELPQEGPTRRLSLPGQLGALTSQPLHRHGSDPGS
Take `CC(=O)NC(=S)NNC(=O)CCc1ccccc1`: the “hERG current change (%, negative = inhibition) at 1uM” value came out at 6.91%. For `OCCC1CN(C2CCC2)CCN1Cc1ccc(F)c(F)c1` (centres unmarked), the “hERG current change (%, negative = inhibition) at 1uM” value is reported as 12.1%. Turning to `Cc1ccc(C(=O)N/C(=C\c2ccc(-c3cccc([N+](=O)[O-])c3)o2)C(=O)NCCCN(C)C)cc1`, the “hERG current change (%, negative = inhibition) at 1uM” value was -27.5%. In the case of `COc1ccccc1NC(=S)NC(=O)/C=C/c1cccs1`, the “hERG current change (%, negative = inhibition) at 1uM” value is on record as 12.3%. The value for `COC(=O)c1ccccc1NC(=O)CN1CCCCC1` was 32.9%. For the molecule `Cc1ccc(C(=O)CN2C(=O)NC3(CCOc4ccccc43)C2=O)s1` (centres unmarked), the “hERG current change (%, negative = inhibition) at 1uM” value was determined as 2.46%. The value for `COc1cccc(Cn2c(-c3cccs3)noc2=O)c1` was -8.06%; that for `COc1ccc(S(=O)(=O)NCC2CCCN(Cc3ccc(O)cc3)C2)cc1` (centres unmarked) was -12.2%; that for `CC(C)CCNC(=O)c1cc(-c2cccs2)nc2ccccc12` was 2.51%. For `COCCCNC(=O)CN(c1cc(Cl)cc(Cl)c1)S(C)(=O)=O`, the “hERG current change (%, negative = inhibition) at 1uM” value is 8.12%. As to `COc1ccc(C(=O)N2CCCC(Nc3ccc(C)c(C)c3)C2)cc1` (centres unmarked), the “hERG current change (%, negative = inhibition) at 1uM” value is reported as -0.108%. Next, `Cc1ccccc1Nc1nc(-c2sc(NC(=O)c3ccccc3)nc2C)cs1`: 7.9%. The value for `COc1ccc(/C=N\NC(=O)c2cc(O)c(O)c(O)c2)cc1CN1CCN(c2ccc(F)cc2)CC1` was 10.4%. Next, `Cc1ccc(OCCC(=O)OCC(=O)NC(=O)NC2CCCCC2)cc1`: 14.2%; `COc1cc(OC)cc(C(=O)N2CCC(C(=O)c3ccc(F)cc3)CC2)c1`: -1.28%; `O=[N+]([O-])/C=C/c1c(OCc2ccccc2)ccc2ccccc12`: -3.83%.

Regarding `CCN(CC)S(=O)(=O)c1ccc(C2CNC(=O)C2)cc1` (centres unmarked), the “hERG current change (%, negative = inhibition) at 1uM” value is on record as -53.8%.

In the case of `O=C(NCCCn1cccn1)C1CCC(=O)N(Cc2ccccc2F)C1` (centres unmarked), the “hERG current change (%, negative = inhibition) at 1uM” value is given as 7.05%. Next, `CCCc1[nH]n(-c2ccc([N+](=O)[O-])cc2)c(=O)c1C=NCCc1ccc(OC)c(OC)c1`: 4.23%; `O=C(O)C(=O)O.O=C(c1ccccc1)c1ccc(OCC(O)CNCc2ccc(F)cc2)cc1` (centres unmarked): -0.143%. For `O=C(NCCN1CCOCC1)c1ccc(N2CCCC2)c([N+](=O)[O-])c1`, the “hERG current change (%, negative = inhibition) at 1uM” value was determined as -2.75%.

Consider `O=C(O)CCn1cc(C=C2C(=O)NC(=O)NC2=O)c(-c2cc3ccccc3oc2=O)n1`, for which the “hERG current change (%, negative = inhibition) at 1uM” value was 20.6%. Next, `O=C(c1cc2ccccc2oc1=O)N1CCN(CCc2ccccc2)CC1`: -60.4%; `O=C(O)c1ccc(-n2nnnc2SCc2ccccc2)cc1`: 7.44%; `Cl.OC(c1cccc(Cl)c1)(c1cccc(Cl)c1)C1CN2CCC1CC2` (centres unmarked): -69.6%. Next, `O=c1c2ccccc2cnn1Cc1nnc(-c2cccs2)o1`: 13.7%. As for `COc1ccc(CCN2CC(C(=O)N(C)CCOc3ccccc3)CCC2=O)cc1` (centres unmarked), the “hERG current change (%, negative = inhibition) at 1uM” value is -34.3%.

On to `CC[C@]12CCCN3CCc4c(n(c5ccccc45)[C@](O)(C(=O)OC)C1)[C@@H]32`, for which the “hERG current change (%, negative = inhibition) at 1uM” value was -69.4%. The value for `Cc1cccc(-n2c(C)nc3cc(C(=O)N4CCC5(CC4)OCCO5)ccc32)c1` was -14.2%; that for `COC(=O)C1=COC(OC2OC(CO)C(O)C(O)C2O)C2C1C=CC2(O)CO` (centres unmarked) was 5.93%; that for `O=C(Nc1cccc(-c2cccc(F)c2)c1)C1CCN(C2CCC2)CC1` was -26.1%. Next, `CN(C)CCCN(C(=O)c1ccco1)c1nc(-c2ccc(Cl)cc2)cs1.Cl`: -70.8%; `CCOC(=O)c1ccc(NC(=S)N(Cc2cccnc2)Cc2ccco2)cc1`: 7.3%; `COc1cc(O)c(C(CCN2CCOCC2)c2ccc3c(c2)OCO3)c(OC)c1` (centres unmarked): -45.7%.

As to `Cc1ccc(S(=O)(=O)N(CC(=O)NCc2cccnc2)c2ccc(F)cc2)cc1`, the “hERG current change (%, negative = inhibition) at 1uM” value was determined as -38.1%. On to `C(=C\c1ccccc1)/CSc1nnc(-c2ccncc2)n1Cc1ccco1`, for which the “hERG current change (%, negative = inhibition) at 1uM” value came out at -26.9%.

In the case of `CCN1CCN(CCNC(=O)Nc2ccc([N+](=O)[O-])cc2)CC1`, the “hERG current change (%, negative = inhibition) at 1uM” value is given as 13.2%. For the molecule `COc1ccc(NC(=O)CN2CCN(CC(=O)Nc3ccc(OC)c(OC)c3)CC2)cc1`, the “hERG current change (%, negative = inhibition) at 1uM” value is reported as -66.1%. Consider `CCOc1ccc(-c2cc(C)[n+](CCc3ccc(OC)c(OC)c3)c(-c3ccc(OCC)cc3)c2)cc1.[O-][Cl+3]([O-])([O-])[O-]`, for which the “hERG current change (%, negative = inhibition) at 1uM” value was -70.1%. Next, `Cc1ccc([N+](=O)[O-])c2c1C(N1CC(C)OC(C)C1)C(C)(C)O2` (centres unmarked): 17.1%. As to `COc1ccc(-n2c(-c3ccccc3)c[n+]3c2CCC3)cc1.[Br-]`, the “hERG current change (%, negative = inhibition) at 1uM” value is reported as 6.43%.

Take `CCc1cc2c(=O)n(Cc3ccco3)c(SCC(=O)N(C)C3CCS(=O)(=O)C3)nc2s1` (centres unmarked): the “hERG current change (%, negative = inhibition) at 1uM” value is reported as -85.4%.

On to `Cc1ccc(CN2C(=O)CN=C(c3ccccc3)c3ccccc32)cc1`, for which the “hERG current change (%, negative = inhibition) at 1uM” value amounted to 2.73%. Next, `N#Cc1ccc(N2CCOCC2)nc1`: 1.37%; `Cc1ccc(Nc2nc(Cl)nc(NC(C)(C)C)n2)cc1`: 11.9%. Next, `CCOC(=O)N1CCc2c(sc(NC(=O)CN3CCN(C)CC3)c2C(=O)Nc2ccccc2)C1`: -85.6%; `O=C(CSc1nc2c(sc3ccccc32)c(=O)n1CCCN1CCCC1)NCc1ccccc1`: -67.9%; `[O-][Cl+3]([O-])([O-])[O-].c1ccc(-c2[nH]c(-c3ccccc3)[n+](CC3CO3)c2-c2ccccc2)cc1` (centres unmarked): -2.8%.

As to `COc1ccccc1/C=C/CN1CCC(CO)(Cc2ccccc2)CC1`, the “hERG current change (%, negative = inhibition) at 1uM” value is listed as 0.366%.

For `CCOC(=O)CSc1nnc(CSc2nc3ccccc3s2)n1C`, the “hERG current change (%, negative = inhibition) at 1uM” value stood at 6.96%.

Turning to `Cc1sc2ncnc(N3CCOCC3)c2c1C`, the “hERG current change (%, negative = inhibition) at 1uM” value came out at -5.93%. The value for `COc1ccc(-c2c[n+]3c4n2CCCCC4=C(c2ccccc2)C3)cc1.[Br-]` was -74.7%; that for `CCOc1cccc(CN2CCN(CCc3ccccc3)C(CCO)C2)c1O` (centres unmarked) was -20.1%; that for `CCCN(CC1CC1)C(=O)CSc1nnc(-c2cc(-c3cccs3)nc3ccccc23)o1` was 6.71%. The value for `Cc1ccc2nsnc2c1NC(=O)c1cccnc1Cl` was 15.1%; that for `CCOc1cccc2sc(N(CCCN(C)C)C(=O)c3ccc(S(=O)(=O)N(C)Cc4ccccc4)cc3)nc12.Cl` was -1.82%; that for `Cc1cccc(C)c1NC(=O)CN1CCN(CC(=O)c2cc(C)n(C3CC3)c2C)CC1` was -0.73%. Turning to `COc1cccc(N2CCN(CC(=O)Nc3ccc(SC(F)F)cc3)CC2)c1`, the “hERG current change (%, negative = inhibition) at 1uM” value was -27.7%. Next, `CCn1c(=O)c(C(=O)CN2CCN(Cc3ccc4c(c3)OCO4)CC2)c(N)n(Cc2ccccc2)c1=O`: -67.4%; `O=[N+]([O-])c1ccc(NC(=S)N2CCN(c3ccc(F)cc3)CC2)cc1`: 13%; `Cl.Clc1ccc(CN2C3=NCCCN3c3ccccc32)cc1Cl`: -51.4%. `O=C(Nc1ccccc1N1CCN(C(=O)c2ccccc2)CC1)c1ccccc1Cl`: the “hERG current change (%, negative = inhibition) at 1uM” value is -29.8%. Next, `Cc1ccc2c(c1)NC(=O)C(CC(=O)NCCN(CC(C)C)CC(C)C)O2` (centres unmarked): 0.19%; `CCN(CC)S(=O)(=O)c1ccc(Cl)c(NC(=O)CSc2nnc(-c3cccs3)o2)c1`: 5.51%; `Cc1ccc(CN2C(=O)CCC2C(=O)NCc2ccccc2Cl)cc1` (centres unmarked): 7.62%. Next, `CC(=O)c1cc(C#N)c(SCc2ccc([N+](=O)[O-])cc2)nc1C`: 10.4%; `CCOC(=O)C1(CCOc2ccccc2)CCN(Cc2ccc(O)c(OC)c2)CC1`: -69.9%. Next, `Cc1ccc(S(=O)(=O)N2CCN(C(=O)CSc3ncc(C(F)(F)F)cc3Cl)CC2)cc1`: 11.1%; `CC[C@]12CCCN3CCc4c(n(c5ccccc45)C(=O)C1)C32` (some centres unmarked): -50.5%; `CSc1nc(C)c2c(n1)N(c1ccc(F)cc1)CC2`: 20.1%. As to `CSc1ccc(C(=O)C2CCCN(CCCn3cccn3)C2)cc1` (centres unmarked), the “hERG current change (%, negative = inhibition) at 1uM” value was -78.3%. Next, `O=C(Nn1cnnc1)c1cc([N+](=O)[O-])cc([N+](=O)[O-])c1`: 5.11%.

`CCOC(=O)C1(CCOc2ccccc2)CCN(Cc2ccc(COC)o2)CC1`: the “hERG current change (%, negative = inhibition) at 1uM” value is -41.9%. Next, `COc1cc2[nH]c3ccccc3c2cc1C`: 10.5%. As for `COc1ccc(CCN(C(=O)/C=C/C(=O)O)C2CC(=O)N(c3ccccc3)C2=O)cc1` (centres unmarked), the “hERG current change (%, negative = inhibition) at 1uM” value turned out to be 8.45%. The value for `O=C(NC1CC1)c1ccc(F)cc1Cl` was 14.2%; that for `Cc1cccc(C(=O)Nc2cccc3cccnc23)c1` was 17.4%; that for `Cc1ccc(C)c(S(=O)(=O)NCC(=O)NCc2ccco2)c1` was 4.55%. In the case of `COc1ccc(C(=O)C2CCCN(Cc3cccn3-c3ccc(Cl)cn3)C2)c(OC)c1` (centres unmarked), the “hERG current change (%, negative = inhibition) at 1uM” value worked out at -45.8%. With `O=C(COc1ccc(Br)cc1CNC1CCCCC1)NCCc1ccccc1`, the “hERG current change (%, negative = inhibition) at 1uM” value is -59%.

In the case of `Cc1c(CC(=O)N[C@@H](C)C(=O)O)c(=O)oc2cc3occ(-c4ccccc4)c3cc12`, the “hERG current change (%, negative = inhibition) at 1uM” value is 18.2%. The value for `COc1ccc(-c2ccnc3nc(N4CCN(c5ccccc5)CC4)nn23)cc1` was 14.9%; that for `Cc1ccc(C)c(OCC(O)CN2CCC(Cc3ccccc3)CC2)c1.Cl` (centres unmarked) was -43.1%.

With `COc1ccc(-c2coc3c(CN4CCOCC4)c(O)ccc3c2=O)cc1`, the “hERG current change (%, negative = inhibition) at 1uM” value is 0.432%.

Take `Cc1ccc(S(=O)(=O)N(CCC(=O)O)c2ccccc2)cc1`: the “hERG current change (%, negative = inhibition) at 1uM” value was determined as 4.11%.

With `CCN1C(=S)SC(=O)C1=C1C=C(C)N(Cc2ccco2)C(C)=C1`, the “hERG current change (%, negative = inhibition) at 1uM” value was 1.56%. Next, `COc1ccccc1C(=O)Nc1ccnn1C1CCN(CCCc2ccccc2)CC1`: -88.1%; `O=c1c2cn[nH]c2[nH]c(=S)n1-c1ccccc1`: 14.3%; `COc1cccc(C(=O)C2CCCN(Cc3ccccn3)C2)c1` (centres unmarked): -0.481%. Next, `Cc1nc2sc(C(c3cccs3)N3CCN(Cc4ccccc4)CC3)c(O)n2n1` (centres unmarked): -50.1%; `Cc1nnc(SCC(=O)Nc2sc3c(c2C(N)=O)CCC(C)C3)[nH]c1=O` (centres unmarked): 10.6%. Consider `CCCCN(C)CCN1C(=O)C2C(C(=O)Nc3ccc(OC)cc3)C3C=CC2(O3)C1C(=O)NC1CCCCC1` (centres unmarked), for which the “hERG current change (%, negative = inhibition) at 1uM” value stood at 3.44%.

For the molecule `COc1ccc(S(=O)(=O)NCC(c2cccnc2)N2CCN(c3ccccc3)CC2)cc1C` (centres unmarked), the “hERG current change (%, negative = inhibition) at 1uM” value is given as -1.72%. Next, `Cc1cc(C)cc(NC(=O)Cn2nnc(C(=O)NCc3ccccc3Cl)c2N)c1`: 13.6%; `CCOc1ccc(CN2CCN(C/C=C/c3ccc(OC)cc3)CC2CCO)cc1` (centres unmarked): -77.1%.

The record behind these values is PMC4336329 (PLoS ONE, 2015).
